Our source for the Potency and outcome values is PubChem BioAssay (Tox21).

In assay [1] the target is Aryl hydrocarbon receptor (Homo sapiens) (UniProt P35869). In words: qHTS assay to identify small molecule that activate the aryl hydrocarbon receptor (AhR) signaling pathway (AID 743085).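 Also: HG2L7.5c1 human HepG2 liver cells with stably integrated DRE-driven firefly reporter; series mostly up to about 70 µM; nearly all actives have a fitted effect of over 15% in size.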 A digest of the protocol: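 A multiplexed format paired cell viability (CellTiter-Fluor fluorescence) with AhR-dependent luciferase output (ONE-Glo luminescence) in the same wells of HepG2 DRE-luc cells after 24 h compound exposure at 37C.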
Chain of Aryl hydrocarbon receptor (Homo sapiens) (P35869 whole entry, looked up): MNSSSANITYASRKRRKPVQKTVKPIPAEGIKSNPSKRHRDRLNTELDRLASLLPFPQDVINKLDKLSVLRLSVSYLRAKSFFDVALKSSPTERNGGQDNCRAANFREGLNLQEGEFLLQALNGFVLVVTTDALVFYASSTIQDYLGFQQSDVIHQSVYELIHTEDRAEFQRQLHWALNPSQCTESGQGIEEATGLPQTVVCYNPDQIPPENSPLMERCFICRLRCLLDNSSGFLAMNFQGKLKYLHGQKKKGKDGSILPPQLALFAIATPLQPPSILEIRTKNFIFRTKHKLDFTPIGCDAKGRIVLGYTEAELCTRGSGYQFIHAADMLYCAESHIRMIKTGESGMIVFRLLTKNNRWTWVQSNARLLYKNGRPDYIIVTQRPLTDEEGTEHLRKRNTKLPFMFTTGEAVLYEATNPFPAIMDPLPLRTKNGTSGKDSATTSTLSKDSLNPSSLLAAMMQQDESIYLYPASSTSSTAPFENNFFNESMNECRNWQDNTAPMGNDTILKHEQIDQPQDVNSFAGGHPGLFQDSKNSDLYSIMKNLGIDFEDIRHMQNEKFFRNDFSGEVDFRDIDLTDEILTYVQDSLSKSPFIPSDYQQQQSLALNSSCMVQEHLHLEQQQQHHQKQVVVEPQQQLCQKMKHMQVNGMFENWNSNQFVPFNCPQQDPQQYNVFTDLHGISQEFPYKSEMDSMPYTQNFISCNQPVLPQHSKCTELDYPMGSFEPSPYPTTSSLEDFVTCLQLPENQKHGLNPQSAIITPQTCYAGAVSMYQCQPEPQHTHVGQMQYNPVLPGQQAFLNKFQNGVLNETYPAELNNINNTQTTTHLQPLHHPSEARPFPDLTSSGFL
On the technique in general: In qHTS, concentration-response curves come from the screen itself.

For assay [2], the target named is Peroxisome proliferator-activated receptor gamma (Homo sapiens) (UniProt P37231). In words: qHTS assay to identify small molecule agonists of the peroxisome proliferator-activated receptor gamma (PPARg) signaling pathway (AID 743094; active = well fitted activation curve with a large enough effect in the signal ratio in the repeat runs, not every such curve was filed as active; the % refers to the signal ratio). A digest of the protocol: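 Reporter activation was scored by fluorescence of cleaved LiveBLAzer B/G substrate (1 h, room temperature) in PPARg-bla HEK293H cells previously treated 17 h at 37C with DMSO-dissolved compounds.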
Chain of Peroxisome proliferator-activated receptor gamma (Homo sapiens) (P37231 whole entry, looked up): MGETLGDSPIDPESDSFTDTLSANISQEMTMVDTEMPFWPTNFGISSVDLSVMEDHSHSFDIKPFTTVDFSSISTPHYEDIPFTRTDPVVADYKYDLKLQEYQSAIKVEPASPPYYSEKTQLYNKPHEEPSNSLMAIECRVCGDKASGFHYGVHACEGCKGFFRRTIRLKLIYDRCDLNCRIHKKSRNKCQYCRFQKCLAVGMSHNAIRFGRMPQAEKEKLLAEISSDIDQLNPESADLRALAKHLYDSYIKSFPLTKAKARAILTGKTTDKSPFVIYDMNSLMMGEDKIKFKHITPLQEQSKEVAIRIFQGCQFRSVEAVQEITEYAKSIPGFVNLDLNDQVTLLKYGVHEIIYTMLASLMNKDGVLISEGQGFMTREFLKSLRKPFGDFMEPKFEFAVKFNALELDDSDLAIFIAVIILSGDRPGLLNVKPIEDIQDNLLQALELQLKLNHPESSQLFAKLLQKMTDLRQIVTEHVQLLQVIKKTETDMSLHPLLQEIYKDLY

The nature of assay [3]: qHTS assay to identify small molecule antagonists of the peroxisome proliferator-activated receptor gamma (PPARg) signaling pathway - cell viability counter screen (AID 743194). Also: nearly all actives have a fitted effect of over 55% in size. In short, it runs like this: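 Cytotoxicity counter screen in PPARg-bla HEK293H cells, same wells as reporter assay. Compounds plus 50 nM rosiglitazone (final) for 17 h at 37 C, then viability read by CellTiter-Glo luminescence.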

Assay [4] can be described thus: qHTS assay for small molecule agonists of the antioxidant response element (ARE) signaling pathway (AID 743202; active = well fitted activation curve with a large enough effect in the signal ratio in the repeat runs, not every such curve was filed as active; the % refers to the signal ratio; also: potency is read from the fitted curve at half-maximal effect). In short, it runs like this: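 HepG2 ARE-bla reporter line, 2,000 cells/well; 5 h preincubation 37 C/5% CO2; compound (DMSO) 16 h 37 C; B/G FRET substrate 2 h RT; fluorescence intensity.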
The nature of assay [5]: qHTS assay for small molecule activators of the heat shock response signaling pathway - cell viability counter screen (AID 743209). Also: nearly all actives have a fitted effect of over 50% in size. A digest of the protocol: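 Viability of HSE-bla HeLa cells is measured with CellTiter-Glo in the wells already used for the reporter read. Compound exposure lasts 5 h at 37 C, and luminescence is read after 30 min at room temperature.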
Assay [6] can be described thus: qHTS assay for small molecule activators of the heat shock response signaling pathway (AID 743210; active = well fitted activation curve with a large enough effect in the signal ratio in the repeat runs, with a control signal flat, not every such curve was filed as active; the % refers to the signal ratio;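 also: HeLa cells with beta-lactamase reporter driven by heat shock elements; series mostly up to about 63 µM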). In short, it runs like this:
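Beta-lactamase reporter read-out: FRET substrate fluorescence after 2.5 h at RT, following 5 h compound treatment at 37 C of HeLa cells carrying HSE-driven bla reporter; quantitative HTS format.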

Assay [7] is described as follows: qHTS assay to identify small molecule agonists of the peroxisome proliferator-activated receptor delta (PPARd) signaling pathway - cell viability counter screen (AID 743211). Also: nearly all actives have a fitted effect of over 55% in size. In short, it runs like this: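 Tox21 library compounds, delivered in DMSO, were incubated 17 h with PPARd-bla HEK293H cells; cytotoxicity was taken from CellTiter-Glo luminescence read 30 min after reagent addition.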

Assay [8] concerns the target Peroxisome proliferator-activated receptor delta (Homo sapiens) (UniProt Q03181). In words: qHTS assay to identify small molecule agonists of the peroxisome proliferator-activated receptor delta (PPARd) signaling pathway (AID 743212; calls by dose curve). In short, it runs like this: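 Read-out: beta-lactamase FRET fluorescence after 2 h room-temperature incubation with LiveBLAzer B/G substrate. Cells were HEK293H carrying a UAS-bla reporter for PPARd, treated at 37 C with DMSO-dissolved compounds.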

Assay [9] can be described thus: qHTS assay to identify small molecule antagonists of the peroxisome proliferator-activated receptor delta (PPARd) signaling pathway - cell viability counter screen (AID 743213). Also: nearly all actives have a fitted effect of over 50% in size. A digest of the protocol: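 In this counter screen, HEK293H cells carrying a UAS-beta-lactamase reporter are co-treated with test compounds and 300 nM L165041 (final) for 17 h at 37 C; cell viability is quantified by CellTiter-Glo luminescence.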

Assay [10] is described as follows: qHTS assay to identify small molecule agonists of the farnesoid-X-receptor (FXR) signaling pathway - cell viability counter screen (AID 743218). Also: nearly all actives have a fitted effect of over 45% in size. A digest of the protocol:
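Viability of FXR-bla HEK 293T cells is measured by ATP-based CellTiter-Glo luminescence following 16 h compound treatment at 37 C and a prior 2 h room-temperature beta-lactamase substrate step.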

A short description of assay [11]: qHTS assay to identify small molecule antagonists of the farnesoid-X-receptor (FXR) signaling pathway - cell viability counter screen (AID 743221; active = well fitted cell-killing curve with a large enough effect in the repeat runs, not every such curve was filed as active; also: nearly all actives have a fitted effect of over 50% in size). A digest of the protocol: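 Cytotoxicity is taken from ATP luminescence (CellTiter-Glo, 30 min, room temperature) in FXR-bla HEK 293T cells previously incubated 16 h at 37 C with compound and chenodeoxycholic acid at 50 uM final.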

Assay [12] in a line: qHTS assay to identify small molecule that activate the aryl hydrocarbon receptor (AhR) signaling pathway - cell viability counter screen (AID 743086).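 Also: HepG2 liver cells carrying the AhR DRE luciferase reporter; series mostly up to about 70 µM; nearly all actives have a fitted effect of over 45% in size.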 A digest of the protocol:
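HepG2-AhR-luc (HG2L7.5c1) cells, 4000/well, treated 24 h at 37 C with compound; viability measured as CellTiter-Fluor fluorescence after 30 min in the same wells as the luciferase read.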

For assay [13], the target named is Peroxisome proliferator-activated receptor gamma (Homo sapiens) (UniProt P37231). In words: qHTS assay to identify small molecule antagonists of the peroxisome proliferator-activated receptor gamma (PPARg) signaling pathway (AID 743191; calls by dose curve; also: series mostly up to about 63 µM; nearly all actives have a fitted effect of over 30% in size). A digest of the protocol:
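GeneBLAzer PPARg UAS-bla HEK293H cells, 5 h post-plating, exposed to compounds 17 h at 37C. LiveBLAzer B/G FRET substrate added for 1 h at room temperature; beta-lactamase reporter read by fluorescence intensity.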

Assay [14] is described as follows: qHTS assay for small molecule agonists of the antioxidant response element (ARE) signaling pathway - cell viability counter screen (AID 743203; calls by dose curve; also: nearly all actives have a fitted effect of over 55% in size). A digest of the protocol: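 Viability counter screen: stably transfected ARE-bla HepG2 line, 16 hrs compound exposure at 37C/5% CO2, ATP-based CellTiter-Glo luminescence measured in the reporter wells.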
For assay [15], the target named is Vitamin D3 receptor (Homo sapiens) (UniProt P11473). In words: qHTS assay to identify small molecule agonists of the vitamin D receptor (VDR) signaling pathway (AID 743222; calls by dose curve). A digest of the protocol:
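Fluorescence from cleaved LiveBLAzer B/G FRET substrate served as readout. VDR-bla cells had been treated 16 h at 37C with test compounds in DMSO, following a 4 h settling period, and substrate was loaded for 2 h at RT.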

The target in assay [16] is Bile acid receptor (Homo sapiens) (UniProt Q96RI1). In words: qHTS assay to identify small molecule agonists of the farnesoid-X-receptor (FXR) signaling pathway (AID 743220; active = well fitted activation curve with a large enough effect in the signal ratio in the repeat runs, not every such curve was filed as active; the % refers to the signal ratio). A digest of the protocol:
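FXR-UAS-bla HEK 293T cells carrying a UAS-driven beta-lactamase reporter were plated for 5 h at 37C/5% CO2, then exposed to DMSO-dissolved Tox21 10K compounds for 16 h at 37C. A LiveBLAzer B/G FRET substrate was loaded for 2 h at room temperature before fluorescence reading.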

The target of assay [17] is Vitamin D3 receptor (Homo sapiens) (UniProt P11473). In words: qHTS assay to identify small molecule antagonists of the vitamin D receptor (VDR) signaling pathway (AID 743223; active = well fitted inhibition curve with a large enough effect in the signal ratio in the repeat runs, not every such curve was filed as active; the % refers to the signal ratio). In short, it runs like this: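 Quantitative HTS in VDR-bla reporter cells stimulated with 1alpha,25-dihydroxyvitamin D3, 3 nM final. Compound exposure 16 h, 37C, 5% CO2. Read-out: beta-lactamase FRET substrate fluorescence, 2 h RT.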
Chain of Vitamin D3 receptor (Homo sapiens) (P11473 whole entry, looked up): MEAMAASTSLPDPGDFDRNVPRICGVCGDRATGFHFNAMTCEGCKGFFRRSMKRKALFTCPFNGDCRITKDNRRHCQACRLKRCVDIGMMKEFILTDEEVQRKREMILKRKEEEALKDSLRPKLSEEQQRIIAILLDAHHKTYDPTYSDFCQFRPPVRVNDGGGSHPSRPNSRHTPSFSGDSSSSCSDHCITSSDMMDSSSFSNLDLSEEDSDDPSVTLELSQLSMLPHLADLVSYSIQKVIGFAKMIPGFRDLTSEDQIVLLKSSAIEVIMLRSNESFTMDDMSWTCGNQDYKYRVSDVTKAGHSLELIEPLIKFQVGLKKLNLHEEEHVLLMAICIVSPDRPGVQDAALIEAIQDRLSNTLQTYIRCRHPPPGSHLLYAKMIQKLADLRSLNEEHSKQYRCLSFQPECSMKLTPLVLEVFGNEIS

Assay [18] is described as follows: qHTS assay to identify small molecule agonists of the vitamin D receptor (VDR) signaling pathway - cell viability counter screen (AID 743224). Also: series mostly up to about 63 µM; nearly all actives have a fitted effect of over 50% in size. In short, it runs like this:
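Compounds were pin-transferred onto VDR-bla cells plated 4 h earlier; following 16 h incubation at 37C, cell viability was quantified by CellTiter-Glo luminescence after 30 min at room temperature.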

The target of assay [19] is Peroxisome proliferator-activated receptor delta (Homo sapiens) (UniProt Q03181). Description: qHTS assay to identify small molecule antagonists of the peroxisome proliferator-activated receptor delta (PPARd) signaling pathway (AID 743215; active = well fitted inhibition curve with a large enough effect in the signal ratio in the repeat runs, not every such curve was filed as active; the % refers to the signal ratio;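 also: cells stimulated with agonist L165041 at 300 nM final during compound exposure; series mostly up to about 62 µM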). A digest of the protocol:
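Plated HEK293H PPARd-bla cells rested 5 h at 37 C and 5% CO2. Compound, then agonist L165041 at 300 nM final, was added; 17 h at 37 C followed. Substrate loading, 2 h room temperature, fluorescence measured.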

In assay [20] the target is Bile acid receptor (Homo sapiens) (UniProt Q96RI1). Description: qHTS assay to identify small molecule antagonists of the farnesoid-X-receptor (FXR) signaling pathway (AID 743217; active = well fitted inhibition curve with a large enough effect in the signal ratio in the repeat runs, not every such curve was filed as active; the % refers to the signal ratio). In short, it runs like this:
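Screen of the Tox21 10K library in quantitative HTS format using FXR-UAS-bla HEK 293T reporter cells. Agonist chenodeoxycholic acid, 50 uM final, added with compounds; 16 h incubation at 37 °C; beta-lactamase FRET fluorescence measured.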

Inconclusive results are not listed. A number with no mark means an inactive call. Calls of active or inactive are those of the source. Unless noted, calls follow the shape of the dose curve; as a rule, active = well fitted curve in the direction sought with a large enough effect in the repeat runs; inconclusive = weak or mixed curves; inactive = no such curve, though single readings can be large; an effect the other way counts as inactive or inconclusive.

Chain of Peroxisome proliferator-activated receptor delta (Homo sapiens) (Q03181 whole entry, looked up): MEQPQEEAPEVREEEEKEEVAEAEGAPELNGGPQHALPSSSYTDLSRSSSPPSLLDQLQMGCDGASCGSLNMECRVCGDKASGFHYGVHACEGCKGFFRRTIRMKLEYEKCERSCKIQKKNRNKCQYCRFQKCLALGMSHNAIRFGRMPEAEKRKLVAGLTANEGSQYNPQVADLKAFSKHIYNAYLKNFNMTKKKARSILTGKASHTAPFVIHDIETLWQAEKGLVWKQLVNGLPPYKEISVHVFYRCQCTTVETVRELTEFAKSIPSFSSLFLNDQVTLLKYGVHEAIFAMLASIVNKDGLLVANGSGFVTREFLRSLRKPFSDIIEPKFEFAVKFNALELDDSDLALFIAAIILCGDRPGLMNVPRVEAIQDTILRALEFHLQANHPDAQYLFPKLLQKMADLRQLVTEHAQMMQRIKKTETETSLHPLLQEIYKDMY
Chain of Bile acid receptor (Homo sapiens) (Q96RI1 whole entry, looked up): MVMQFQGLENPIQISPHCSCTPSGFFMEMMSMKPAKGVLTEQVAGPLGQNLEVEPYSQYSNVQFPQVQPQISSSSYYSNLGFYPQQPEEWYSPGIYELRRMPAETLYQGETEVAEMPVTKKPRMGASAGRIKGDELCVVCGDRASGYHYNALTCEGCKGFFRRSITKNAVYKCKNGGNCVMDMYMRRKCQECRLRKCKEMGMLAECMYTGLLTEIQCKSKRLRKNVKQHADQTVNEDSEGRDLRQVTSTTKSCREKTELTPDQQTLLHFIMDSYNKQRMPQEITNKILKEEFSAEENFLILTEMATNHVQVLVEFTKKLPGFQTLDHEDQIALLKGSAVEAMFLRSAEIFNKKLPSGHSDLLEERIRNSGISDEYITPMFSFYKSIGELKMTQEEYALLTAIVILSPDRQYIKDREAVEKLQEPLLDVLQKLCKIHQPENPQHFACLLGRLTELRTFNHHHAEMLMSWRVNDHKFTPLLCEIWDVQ

Regarding `CCOC(CN1CCN(CC(C)C(=O)c2ccccc2)CC1)c1ccccc1` (configuration not stated), the Potency result in [1], in assay [2] and in assay [5] was “inactive” each time. For the same compound, the compound was called inactive in [3], in [6], in assay [7], in assay [8], in assay [9] and in assay [10]. Moreover, the call in [11] was inactive. In addition, the Potency in [4] was 10.3 µM (active).

On to `OC[C@H]1O[C@@H](O[C@@H]2[C@@H](CO)O[C@](O)(CO)[C@H]2O)[C@H](O)[C@@H](O)[C@H]1O`, for which the Potency result in assay [12], in assay [2], in assay [4] and in [5] was “inactive” each time. Also, the outcome in assay [13], in assay [3], in assay [14], in [6], in assay [7] and in [10] was inactive. Also, the outcome in [11] and in assay [15] was inactive.

For `COS(=O)(=O)O`, the Potency result in [1] and in [12] was “inactive” each time. Besides, the outcome in [3], in assay [14], in [9], in assay [10], in assay [16] and in [11] was inactive. Further, the compound was called inactive in assay [15], in assay [17] and in [18].

On to `COc1ccc(CCO)cc1`, for which the Potency entry in assay [1], in assay [12], in [2] and in [5] was “inactive” each time. Besides, the compound was classed as inactive in [14], in assay [6], in [8], in assay [9], in assay [19] and in [15]. Moreover, the compound was classed as inactive in [17] and in assay [18].

For `CCOc1cccc(N)c1`, the Potency entry in assay [1], in assay [12], in assay [4] and in assay [5] was “inactive” throughout. The call in assay [13], in assay [3], in assay [14], in assay [6], in [8] and in [9] was inactive. Besides, the call in [19], in assay [10], in assay [15], in [17] and in assay [18] was inactive.

With `c1ccc2c(CC3=NCCN3)cccc2c1`, the Potency result in assay [12], in assay [2], in assay [4] and in assay [5] was “inactive” in each case. Moreover, the compound was called inactive in assay [13], in assay [3], in assay [14], in assay [6], in assay [7] and in assay [8]. Also, the result in assay [19], in assay [10], in assay [11] and in [18] was inactive.

Take `CC(=O)CC(=O)Nc1ccc(C)cc1C`: the Potency result in assay [1], in assay [12], in [4] and in assay [5] was “inactive” in each case. Besides, the outcome in assay [3], in [14], in assay [7], in assay [8], in assay [9] and in assay [19] was inactive. Moreover, the outcome in assay [20], in [10], in assay [16], in assay [11] and in assay [18] was inactive.

Regarding `O=C(Cl)c1ccccc1[N+](=O)[O-]`, the Potency entry in assay [12], in assay [2], in [4] and in assay [5] was “inactive” throughout. In addition, the result in assay [13], in assay [3], in [14], in assay [6], in assay [7] and in assay [9] was inactive. Further, the compound was called inactive in [10] and in assay [18].

`Cc1c(N)cccc1Cl`: the Potency entry in assay [12], in [2] and in assay [5] was “inactive” in each case. Moreover, the outcome in [13], in [3], in assay [14], in assay [6], in [7] and in [8] was inactive. The compound was classed as inactive in assay [9], in assay [20], in [10], in assay [16], in [11] and in assay [17]. For the same compound, in assay [18], the call was inactive.

Regarding `CC1=C(O)C(=O)C(C)O1` (configuration not stated), the Potency entry in [1], in assay [12], in [4] and in [5] was “inactive” throughout. The outcome in [3], in assay [14], in [6], in assay [8], in assay [9] and in assay [19] was inactive. The result in [20], in [16], in assay [11] and in [18] was inactive.
